Most compounds without a hit are left out; they make up all but 19% or so of the library.
TDP1 cell CPT = DT40-hTDP1 cell growth loss with CPT | chicken DT40 Tdp1-/-;hTDP1 cells + 20 nM CPT, ATP luminescence, 48 h | Potency, µM (titrated, usually from 46.2 µM), without a hit: at the top dose activity change, negative = growth inhibition, hits mostly inhibitors | AID 686979 | actives 12% (n = 420,000); also: potency is read from the fitted curve at half-maximal effect; nearly all actives have a fitted effect of over 55% in size
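Chicken DT40 Tdp1-/- cells complemented with human TDP1, 400 cells/well, exposed to compounds plus 20 nM camptothecin for at least 48 h at 37 C; viability read as ATP content by CellTiter-Glo luminescence.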
HT1080NT lethal = kills 2HG-producing HT-1080-NT fibrosarcoma cells | actives 1.6% (n = 360,000) | HT-1080-NT fibrosarcoma viability, CellTiter-Glo ATP luminescence, 48 h | Potency, µM (doses to about 46.1 µM), inactives show at the top dose activity, negative = less viability, hits mostly cytotoxic;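 also: NT is the 2HG producing partner of a matched IDH1 knockdown line; potency is read from the fitted curve at half-maximal effect; 0% = DMSO-treated cells and -100% = media-only wells without cells; nearly all actives have a fitted effect of over 55% in size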
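HT-1080-NT fibrosarcoma cells (2HG-overproducing), 750 cells/well in RPMI with 5% FBS, dosed after 2 h and incubated 48 h at 37C. CellTiter-Glo luminescence normalized to DMSO and no-cell wells; concentration-response curves fitted and classed.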
IL1B secr inh = inflammasome signaling inhibition, IL-1 beta readout | THP-1 LPS/ATP IL-1B secretion, AlphaLISA, 16 h; stronger effect = lower value | actives 4.7% (n = 360,000) | AID 743279 | activity change, % at 57.5 µM; in the data active = activity change below about -50%; inconclusive = mostly about -30% to -49%
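THP-1 cells pretreated 1 hr with compounds (up to 57.5 uM final), then stimulated with LPS (250 ng/mL final) plus ATP (1.25 mM final); secreted IL-1B measured by AlphaLISA after 16 hr, decreased signal indicating inhibition.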
DT40 TDP1 no CPT = qHTS for Inhibitors of human tyrosyl-DNA phosphodiesterase 1 (TDP1): qHTS in cells in absence of CPT; actives 15% (n = 420,000); Potency, µM (top dose mostly 46.2 µM), inactives show top-dose activity change, negative = growth inhibition, hits mostly inhibitors; DT40 Tdp1-/- hTDP1 cells, no CPT, ATP luminescence, 48 h; also: potency is read from the fitted curve at half-maximal effect; nearly all actives have a fitted effect of over 55% in size
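No-CPT arm: Tdp1-/-;hTDP1 DT40 cells (400/well) plus compounds, incubated ≥48 hr at 37 °C. Readout CellTiter-Glo luminescence.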
HT1080 IDH1KD tx = toxicity to HT-1080 IDH1 knockdown cells (counter line). HT-1080 IDH1 knockdown viability, ATP luminescence, 48 h. actives 2% (n = 360,000). Potency, µM (highest dose often 46.1 µM), for the others: top-dose activity, negative = toxicity, hits mostly cytotoxic;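 also: potency is read from the fitted curve at half-maximal effect; 0% = DMSO wells and -100% = cell-free medium wells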
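In this qHTS, HT-1080 cells depleted of IDH1 are exposed for 48 h at 37 °C to compound titrations. Toxicity is scored from CellTiter-Glo luminescence, with DMSO as full viability and medium alone as none.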
* marks the source's active call; other numbers are inactive results; ? = inconclusive; nt = not tested or not shown; [ ] = another dose, or the depositor's remark. Unless noted, calls follow the shape of the dose curve; as a rule, active = well fitted curve in the direction sought with a large enough effect; inconclusive = small, poorly fitted or top-dose-only effect, or another doubt; inactive = no such curve, though single readings can be large; an effect the other way counts as inactive or inconclusive. Unless noted, % is scaled to controls: 0 for no effect and ±100 for the full control effect.

SMILES	TDP1 cell CPT	HT1080NT lethal	IL1B secr inh	DT40 TDP1 no CPT	HT1080 IDH1KD tx
Cc1c(C(=O)NCc2ccccn2)sc2nc(-c3ccc(F)cc3)cn12	?	-4%	-6	?	?
COC(=O)C1=C(C)NC2=C(C(=O)C(C(=O)OC)C(c3ccc(OC)cc3)C2)C1c1ccccn1 (centres undefined)	-4%	-4%	-1	-11%	-4%
C[C@]12CC[C@@H]3c4ccc(O)cc4CC[C@H]3[C@@H]1CC[C@@H]2OP(=O)(O)O	-6%	nt	nt	0%	nt
CCN(Cc1ccncc1)C(=O)c1cc(COc2ccc(C)c(C)c2)on1	-27%	-12%	-53*	?	-10%
CN(C(=O)Cn1nnc(-c2ccc(S(C)(=O)=O)cc2)n1)c1ccccc1	1%	nt	nt	-11%	nt
Cc1cccc(/C=N/NC(=O)c2cc(Br)ccc2OCc2ccccc2)n1	?	?	4	23µM*	18µM*
O=C(Nc1ccccc1)c1cc2c(=O)c3ccccc3oc2nc1C(F)(F)F	5%	0%	0	-8%	0%
CCCCc1c(C)c(C#N)c2[nH]c3ccccc3n2c1=O	23µM*	-5%	54	16µM*	-7%
COc1cccc(C(=O)CC(=O)C(=O)Nc2cccc([N+](=O)[O-])c2C)c1	15µM*	?	-92*	12µM*	-29%
CCc1nc2c(OCCn3cccc3)cccn2c1N(C)C(=O)CC(C)C	-24%	?	10	?	0%
C[C@@H](c1ccccc1)N1C[C@@H](COCc2ccccc2)Oc2cc(N3CC[C@H](N(C)C)C3)ccc2S1(=O)=O	-21%	2%	0	-14%	12%
CCC(CC)c1nn2c(=O)cc(COc3ccc(NC(=O)c4cccc(Cl)c4)cc3)nc2s1	-1%	nt	nt	-15%	nt
CN(C)c1ncnc2c1ncn2C1OC(CO)C(O)C1O (centres undefined)	2.9µM*	13µM*	35	2.9µM*	13µM*
Cc1ccccc1CNC(=O)c1cccc(NC(=O)N2CCSc3ncccc32)c1	18µM*	nt	nt	16µM*	nt
COc1ccc(C)cc1N(CC(=O)Nc1ccc2c(c1)OCCO2)S(C)(=O)=O	-15%	0%	-15	?	1%
COC(=O)c1[nH]cnc1C(=O)c1ccccc1	-26%	15%	12	-8%	-2%
CNc1ncnc2c1ncn2[C@@H]1O[C@H](CO)[C@@H](O)[C@H]1O	?	14%	55	-23%	12%
CCc1nc2c(OCc3ccccc3C)cccn2c1N(C)C(=O)CC(C)C	21µM*	-16%	1	18µM*	-26%
COc1ccc(OC)c(NC(=O)COC(=O)CN2C(=O)NC3(CCCC3)C2=O)c1	-6%	12%	-3	4%	7%
Cc1ccc(-c2cc(C(=O)N3CCN(c4ccc(F)cc4)CC3)c3ccccc3n2)o1	?	-6%	-4	29µM*	-22%
C[C@@H]1OC(OC2CC[C@@]3(C)C(CC[C@@]4(C)C3CC=C3C5CC(C)(C)CC[C@]5(C(=O)OC5OCC(O)[C@@H](O)[C@@H]5OC5O[C@@H](C)[C@H](O[C@H]6OC(CO)C(O)C(O)C6O)C(O)C5O)C(O)C[C@@]34C)C2(C)C)C(O)C(O)[C@H]1OC1OCC(O)C(O)[C@H]1O (some centres undefined)	15µM*	nt	nt	?	nt
COc1cccc(NC(=O)CCCCCN2C(=O)[C@@H]3Cc4ccccc4CN3C2=O)c1	?	-2%	1	?	-1%
CCN(CC)S(=O)(=O)c1ccc(C)c(NC(=S)NC2CCCCC2)c1	?	-2%	24	15µM*	-9%
COC(=O)c1ccc(CSc2ccc3nnc(-c4ccccn4)n3n2)o1	-13%	14%	10	?	1%
CCN1C/C(=C\c2cc(OC)c(OC)c(OC)c2)C2=NN(c3ccccc3)C(c3cc(OC)c(OC)c(OC)c3)C2C1 (centres undefined)	6.5µM*	7%	17	5.8µM*	-2%
SMILES	TDP1 cell CPT	HT1080NT lethal	IL1B secr inh	DT40 TDP1 no CPT	HT1080 IDH1KD tx
O=C(NCc1cccc(Cl)c1)c1ccc(-c2cccnc2)c2ccoc12	?	2%	-14	?	-16%
CCOC(=O)c1c(-c2ccc(C)o2)csc1NC(=O)CN(C)CC(=O)Nc1ccc(C)cc1	?	?	30	?	-25%
Cc1nccc2[nH]c(=O)c(C(=O)NC3CCCCC3C)cc12 (centres undefined)	?	1%	-9	16µM*	-2%
CN(C)C(=O)CN1CCN(C(=O)CCl)CC1	?	-27%	-4	16µM*	-1%
O=C(O)c1ccc(N/N=C/c2c[nH]c3ccccc23)cc1	1%	-8%	14	6%	-4%
CC(=O)c1cccc(NC(=O)CN(c2cc(C)cc(C)c2)S(=O)(=O)c2c(C)noc2C)c1	16µM*	nt	nt	18µM*	nt
COc1ccc(-c2[nH]ncc2CN2CCC(N3CCSCC3)CC2)c(F)c1	?	-12%	-10	?	-9%
CC(=O)NCCNC(=O)c1cnn(-c2nccc(-c3cc(C)sc3C)n2)c1C	?	nt	nt	-7%	nt
CSCCC(NS(=O)(=O)c1cccc(C(F)(F)F)c1)C(=O)N1CCN(C(=O)c2ccco2)CC1 (centres undefined)	-8%	-2%	12	9%	-3%
COc1ccc(/C(C)=N/NC(=O)c2ccccc2OCc2ccccc2)c(OC)c1	?	-23%	11	?	-19%
O=C(NCCS(=O)(=O)N1CCN(c2ccc(F)cc2)CC1)C12CC3CC(CC(C3)C1)C2	18µM*	-2%	-19	16µM*	2%
Clc1cccc(-c2noc3ncnc(NC4CCCCC4)c23)c1	21µM*	nt	nt	26µM*	nt
COc1cccc(-c2ocnc2C(=O)Nc2ccc(N3CCOCC3)cc2N2CCOCC2)c1	?	?	-4	?	20%
COc1ccc(C(O)(CC(C)C)C(CN2CCOCC2)c2ccccc2)cc1 (centres undefined)	?	-5%	-5	21µM*	-7%
COc1ccccc1OCCn1c(C(C)Oc2ccccc2)nc2ccccc21 (centres undefined)	26µM*	nt	nt	?	nt
CC(C)CC(CO)N1CCN(C(=O)c2cccc(C(F)(F)F)c2)CCC1=O (centres undefined)	5%	7%	3	-4%	0%
ClC(/C=N/n1cnnc1)=C/c1ccccc1	15µM*	-24%	-94*	1.8µM*	-4%
COCCC(=O)N1CCCC(C(=O)c2ccc(Oc3ccccc3)cc2)C1 (centres undefined)	-29%	-7%	-1	21µM*	-2%
CC(C)CC1C(=O)N(Cc2cn(CCC3OCCO3)nn2)CCS(=O)(=O)N1Cc1ccc(-c2ccc(Cl)c(Cl)c2)cc1 (centres undefined)	8.2µM*	?	-26	5.2µM*	?
O=C(Nc1ccc(C(F)(F)F)cc1)c1cnc(N2CCN(c3ccccn3)CC2)c2ccccc12	21µM*	4%	39	?	4%
